# High-throughput results as filed in PubChem.
# An excerpt weighted towards active compounds, which were near 8.7% of everything screened.
# Pf growth 48h – inhibits P. falciparum growth in the first generation, 48 h | P. falciparum luciferase growth in erythrocytes, 48 h | Potency, µM (titrated, usually from 28.7 µM), for inactives: top-dose activity change, negative = inhibition, most hits filed as inhibitors | hit rate 5.9% among 310,000 | AID 504832
#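 Here the parasites carry a stable luciferase gene and grow inside erythrocytes in Albumax-based RPMI medium with compound for one erythrocytic cycle. Activity is scored as loss of luminescent signal.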
# VACV mCherry inh – vaccinia inhibition (mCherry reporter) | Vaccinia virus mCherry reporter infection, fluorescence | Potency, µM (highest dose often 36.5 µM), for the others: at the top dose activity change, negative = inhibition, actives largely listed as inhibitors | hit rate 0.63% among 310,000; calls by dose curve; tested in A549 cells; also: nearly all actives have a fitted effect of over 35% in size
# AMA1-RON2 inh – inhibitors of Plasmodium falciparum AMA1-RON2 interaction | hit rate 0.2% among 360,000 | AID 720542 | AlphaScreen AMA1-biotinylated RON2 peptide binding | Potency, µM (highest dose often 58.2 µM), for the others: top-dose activity change, negative = inhibition, usual class: inhibitors;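 also: 0% = vehicle wells and -100% = peptide control; nearly all actives have a fitted effect of over 45% in size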
#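 AMA1 (3D7) with his tag at 25 nM final met compounds first, then biotinylated RON2 peptide at 25 nM; detection used donor plus acceptor beads, 10 µg/mL apiece, read by AlphaScreen after 30 min at room temperature.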
# Pf growth 96h – P. falciparum growth inhibition at 96 hours | P. falciparum luciferase reporter growth, 96 h | Potency, µM (top dose mostly 28.7 µM), for inactives: at the top dose activity change, negative = inhibition, usual class: inhibitors | hit rate 6.9% among 320,000 | AID 504834
#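 Infected RBCs, 2% Hct / 0.05% parasitemia final; luciferase-reporter P. falciparum; cpd 96 h, 37 C, 5% CO2; luciferase detection reagent; luminescence.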
# VACV Venus inh – vaccinia inhibition (Venus reporter). hit rate 0.46% among 330,000. Potency, µM (top dose mostly 36.5 µM), for the others: at the top dose activity change, negative = inhibition, hits mostly inhibitors. AID 720580. Vaccinia virus Venus reporter expression, fluorescence; calls by dose curve; tested in A549 cells; also: nearly all actives have a fitted effect of over 30% in size
# * = called active by the depositor; i = inactive; u = inconclusive; x = no result given; [ ] = remark or other dose. Unless noted, calls follow the shape of the dose curve; as a rule, active = well fitted curve in the direction sought with a large enough effect; inconclusive = small, poorly fitted or top-dose-only effect, or another doubt; inactive = no such curve, though single readings can be large; an effect the other way counts as inactive or inconclusive. Unless noted, % is scaled to controls: 0 for no effect and ±100 for the full control effect; potency is read from the fitted curve at half-maximal effect.
SMILES,Pf growth 48h,VACV mCherry inh,AMA1-RON2 inh,Pf growth 96h,VACV Venus inh
CCOC(=O)c1c(S(=O)(=O)N2CCCCCC2)c(C)n(C)c1C,2.7%,-14.5%,-12.9%,u,-1.5%
Cc1oc2c(C)c3oc(=O)c(CC(=O)N4CCCCC4)c(C)c3cc2c1C,x,-15.4%,x,x,-13.9%
Cc1ccc(C(=O)CC(=O)c2ccc(C)cc2O)cc1,-61.5%,i,37.8%,7.38µM*,-17.1%
Cc1ccc(Cl)cc1N=C(N)N=C(N)N,u,-19.3%,25.0%,u,-12.0%
CCCOc1ccc(NC(=O)CC2C(=O)N(Cc3ccccc3)C(=S)N2Cc2cccs2)cc1 (stereo not given),u,x,5.3%,u,x
CCCCCCNc1ccc(/C=C/c2ccnc3ccccc23)cc1,x,-22.9%,x,x,-9.8%
COc1ccc(CC2(CO)CCN(S(=O)(=O)c3cccc4cccnc34)CC2)cc1,-20.7%,x,-5.3%,11.7µM*,x
CC(C)Cn1c(N)c(C(=O)COC(=O)c2cc(-c3ccccc3)nc3ccccc23)c(=O)n(C)c1=O,u,i,5.4%,11.7µM*,-22.1%
CCN1C(=O)C(CC(=O)Nc2ccc(OC)cc2)N(CCCN2CCN(c3ccc(OC)cc3)CC2)C1=S (stereo not given),u,10µM*,-6.6%,u,u
CCOC(=O)N1CCC(N2C(=O)c3ccccc3C2Nc2ccccc2C)CC1 (stereo not given),u,-2.5%,-0.1%,-16.4%,-2.9%
COc1ccccc1CC(=O)Nc1ccc2nc(N3CCC(C)CC3)cc(C)c2c1,x,-8.9%,x,x,-17.6%
CCOc1ccc(-c2cnc3n2CCC3)cc1,x,-19.9%,-23.1%,14.7µM*,-20.0%
Cc1[nH]c(=O)[nH]c(=O)c1/C=N/NC(=O)[C@@H](N)CC(C)C,5.22µM*,x,50.0%,u,x
O=C(COc1ccc(F)cc1)Nc1nnc(S(=O)(=O)N2CCc3ccccc32)s1,x,-10.8%,x,x,-10.1%
O=C(C[n+]1cc(-c2ccc(Cl)c(Cl)c2)n2c1CCC2)OCc1ccccc1,0.1%,-11.4%,-6.9%,10.9%,-9.6%
Cc1ccc2nc3c(cc(C(=O)NCC4CCCO4)c(=N)n3CC3CCCO3)c(=O)n2c1 (stereo not given),44.6%,-6.7%,-18.7%,53.8%,5.2%
COc1ccc(C(C(=O)NC2CCCCC2)N(C(=O)c2sc(C)nc2C)c2ccc(C(C)=O)cc2)cc1 (stereo not given),u,i,21.0%,9.28µM*,-6.7%
O=C(NC1CCN(C(=O)N2c3ccccc3Sc3ccccc32)CC1)c1ccccc1Cl,u,-24.0%,-25.2%,u,-24.8%
COc1ccc([N+](=O)[O-])cc1/C=N/NC(=O)CNC(=O)c1cccc(F)c1,26.4%,i,62.1%,1.85µM*,0.0%
Cc1nc([N+](=O)[O-])c(Br)n1CC(=O)c1ccccc1,u,x,-5.8%,x,2.24µM*
CCOc1ccc(CNC(=O)c2ccc3c(Cl)c4c(nc3c2)CCCC4)cc1,x,-21.2%,x,x,-15.2%
COc1ccc(Nc2sc(C(=O)c3ccc(Cl)cc3)c(N)c2C(=O)Nc2ccccc2OC)cc1,10.4µM*,x,-14.4%,x,x
CCCNC(=O)CSc1nc(-c2cccs2)cc(C(F)(F)F)n1,-17.9%,x,21.0%,8.28µM*,x
CCc1ccc(NC(=O)CSC2=Nc3ccccc3C3=NC(CCC(=O)NCCc4ccccc4)C(=O)N23)cc1 (stereo not given),x,-23.9%,x,x,-25.8%
COc1ccc(-c2cn[nH]c2-c2ccc(OCc3ccc([N+](=O)[O-])cc3)cc2O)cc1,13.1µM*,-13.9%,55.1%,u,-24.2%
SMILES,Pf growth 48h,VACV mCherry inh,AMA1-RON2 inh,Pf growth 96h,VACV Venus inh
O=[N+]([O-])c1ccccc1/C=N/N1CCN(c2ccncc2S(=O)(=O)N2CCCCC2)CC1,11.7µM*,-21.3%,-2.8%[11.6 µM],2.33µM*,-23.9%
CCOC(=O)c1c(-c2ccccc2)csc1NC(=O)c1nn(CC)cc1Br,13.1µM*,-4.4%,-3.8%,x,55.7%
O=S1(=O)c2ccccc2N(Cc2cccc(Cl)c2)c2ccccc21,x,-15.1%,x,x,-3.7%
Cc1nn(C)cc1CN1CCOc2ccc(CN3CCC(Oc4cccnc4)CC3)cc2C1,x,-14.2%,x,x,-8.6%
CCCCc1cc(=O)oc2c3c(cc(OCC(=O)NCCCO)c12)OC(C)(C)CC3,u,-2.0%,-6.2%,u,-13.9%
O=C(N/N=C/c1ccccc1O)c1cccc2ccccc12,11.7µM*,x,108.1%,213.9%,x
O=[N+]([O-])c1cccc(/C=N/Nc2nc(NCc3ccccc3)nc(N3CCOCC3)n2)c1O,6.57µM*,x,-81.6%,u,x
Cc1cc(C)c2c(-n3cccc3)c(C(=O)NCCCN3CCCCC3C)sc2n1 (stereo not given),x,-12.4%,x,x,-7.6%
